RORg inh = blocks mouse ROR gamma transcriptional activity; AID 2551; Drosophila S2 Gal4-RORgamma UAS-luciferase reporter, 20 h; actives 5.4% (n = 310,000); Potency, µM (highest dose often 53.6 µM), without a hit: at the top dose activity change, negative = inhibition, actives largely listed as inhibitors; P51450; further: potency means the concentration at half of the fitted maximal effect; on the % scale 0 is the no-effect control and ±100 the full control effect; nearly all actives have a fitted effect of over 60% in size
Target sequence (P51450 whole entry, looked up, the tested form may be a part): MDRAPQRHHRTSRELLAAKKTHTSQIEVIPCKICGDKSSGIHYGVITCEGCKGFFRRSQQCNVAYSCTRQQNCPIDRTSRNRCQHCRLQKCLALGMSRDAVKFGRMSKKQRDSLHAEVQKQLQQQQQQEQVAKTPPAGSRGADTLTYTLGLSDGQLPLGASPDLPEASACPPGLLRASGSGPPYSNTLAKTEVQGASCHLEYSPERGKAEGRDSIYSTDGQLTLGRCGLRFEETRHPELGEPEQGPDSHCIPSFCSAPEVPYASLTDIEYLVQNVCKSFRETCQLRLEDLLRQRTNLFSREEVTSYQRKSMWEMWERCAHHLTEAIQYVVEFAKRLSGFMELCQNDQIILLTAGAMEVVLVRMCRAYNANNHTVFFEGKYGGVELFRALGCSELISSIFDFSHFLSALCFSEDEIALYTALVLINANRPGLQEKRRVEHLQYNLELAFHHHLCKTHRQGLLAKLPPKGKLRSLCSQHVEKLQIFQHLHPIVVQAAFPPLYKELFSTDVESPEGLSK
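A Gal4/UAS one-hybrid system in insect cells: metallothionein-promoter Gal4–ROR gamma fusion plus Photinus luciferase reporter. Copper sulfate 700 uM final, 20 hr ambient incubation, luminescent detection after 10 min with reagent.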
VP16 counter = Gal4-VP16 reporter inhibition counter-screen; Drosophila S2 Gal4-VP16 UAS-luciferase, luminescence, 20 h; Potency, µM (highest dose often 53.6 µM), inactives show at the highest dose activity, negative = inhibition, actives largely listed as inhibitors; actives 3.5% (n = 310,000); AID 2546;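 further: Gal4-VP16 expression switched on by copper sulfate through the metallothionein promoter; potency means the concentration at half of the fitted maximal effect; on the % scale 0 is the no-effect control and ±100 the full control effect; nearly all actives have a fitted effect of over 50% in size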
MCF10A rereplic = DNA re-replication induction in MCF 10a cells | actives 2.9% (n = 350,000) | Potency, µM (top dose mostly 46.1 µM), for inactives: at the highest dose activity, positive = re-replication, actives largely listed as activators | MCF 10A DNA re-replication, Hoechst nuclear intensity, 48 h; further: potency means the concentration at half of the fitted maximal effect; % of control where 0% means no effect; nearly all actives have a fitted effect of over 50% in size
Chronic BCR inh = blocks chronic active B-cell receptor signaling | ABC-DLBCL IkBa-CBG/CBR reporter, luminescence ratio, 4 h | Potency, µM (highest dose often 46.1 µM), inactives show top-dose activity change, negative = inhibition, actives largely listed as inhibitors | actives 0.05% (n = 340,000) | AID 493014; active means well fitted inhibition curve with a large enough effect in the signal ratio, with a control signal flat, not every such curve was filed as active; inconclusive means small, poorly fitted or top-dose-only effect, or effect the other way, or a change in a side signal; the % refers to the signal ratio;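 further: potency means the concentration at half of the fitted maximal effect; plate controls were basal doxycycline-induced cells for no effect and cells given 10 µM MG132 for full effect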
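Concentration-response series (up to 46 uM) were applied to TMD8 dual-reporter cells for 4 h at 37C with doxycycline. Green/red ratio, after filter-overlap correction, defined %Activity; red signal alone was normalised to basal cells and zero luminescence.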
SW480 rerep = DNA re-replication induction in SW480 cells; SW480 DNA re-replication, Hoechst DNA content imaging, 48 h; Potency, µM (top dose mostly 46.1 µM), without a hit: at the top dose re-replication activation, actives largely listed as activators; actives 1.8% (n = 340,000); AID 624297; further: potency means the concentration at half of the fitted maximal effect; % of control where 0% means no effect; nearly all actives have a fitted effect of over 55% in size
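Quantitative HTS format with DMSO vehicle controls; 48 hr drug incubation at 37 C, then 40 min Hoechst staining and scanning imager measurement at 405 nm excitation.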
Giardia kill = kills Giardia lamblia. actives 0.15% (n = 340,000). activity change, % at 7.66 µM, hits read low. Giardia lamblia trophozoite viability; in the data active means activity change below about -80%; inconclusive means between about -30% and that limit;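 further: parasites exposed to compound for two days anaerobically before the ATP read; on the % scale 0 is the no-effect control and ±100 the full control effect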
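Media and compound were dispensed first, then trophozoites at 100 cells/well; plates sat 48 hrs at 37 deg C without oxygen before ATP luminescence reagent was added and read after 15-30 min at room temperature.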
Starred values were filed as active, the others as inactive; ? = inconclusive; / = no result given; [ ] = remark or other dose. In the library only some 8.3% were active in any assay of this set; here they are far more common. Unless noted, the call rests on the fitted dose curve; in most records, active means well fitted curve in the direction sought with a large enough effect; inconclusive means small, poorly fitted or top-dose-only effect, or another doubt; inactive means no such curve, though single readings can be large; an effect the other way counts as inactive or inconclusive.

SMILES	RORg inh	VP16 counter	MCF10A rereplic	Chronic BCR inh	SW480 rerep	Giardia kill
COc1ccc2nc(C)cc(SCC(=O)N/N=C/c3ccccc3)c2c1	-4.9%[10 µM]	9.9%	3.4%	-1.4%	-6.4%	?
Brc1ccccc1-c1nc(-c2ccccc2)no1	-11.8%[0.365 µM]	/	/	?	/	/
O=C(NC(=S)Nc1ccc(S(=O)(=O)N2CCCC2)cc1)C1CC1	10µM*	-1.4%	?	?	?	13.9
COc1cccc(/C=N/Nc2nc(N3CCCC3)nc(N3CCCC3)n2)c1O	10µM*	?	-2.7%	?	2.2%	-2.2
CC(=NNC(=S)N1CC2CCC(CC2)C1)c1cccc(C)n1	/	/	?	/	0.411µM*	0.8
CC(Nc1nc(N2CCNCC2)nc2ccccc12)c1ccccc1 (centres undefined)	-36.5%	2.2%	46.1%	-8.6%	13.0%	-84.0*
CC(C)c1nc2ccc(Br)cn2c1NC1CCCC1	7.08µM*	?	-4.6%	0.2%	-4.9%	-4.9
O=C(OCn1ncc(Br)c(Br)c1=O)c1c(F)cccc1F	3.55µM*	4.47µM*	/	?	/	/
CCC(=O)Nc1c(S(=O)(=O)c2ccc(C)cc2)c2nc3ccccc3nc2n1C(C)c1ccccc1 (centres undefined)	25.7%	-19.2%	?	?	?	-1.2
Cc1ccc(OCCSc2ncccn2)c(C)c1	10µM*	?	13.6%	?	-6.6%	7.9
Cn1c(C(=O)OC(C(=O)NC2CCCC2)c2cccnc2)cc2sccc21 (centres undefined)	20.7%	28.2%	10.3µM*	2.4%	?	-12.2
O=C(NC(=S)NC(c1ccccc1)c1ccncc1)c1ccccc1 (centres undefined)	11.2µM*	?	15.0%	?	-0.1%	-14.4
O=C(NC(=S)Nc1ccccc1C(F)(F)F)c1ccccc1F	6.31µM*	?	10.3µM*	-10.0%	-3.2%	-6.5
COc1ccc(C(=O)NC(=S)N2CCN(C)CC2)cc1Br	0.447µM*	2.82µM*	-8.5%	-1.1%	-0.4%	11.0
CC(C)(C)C(=O)Nc1ccc(-c2cn3ccsc3n2)cc1	4.47µM*	4.47µM*	-19.6%	8.5%	1.4%[9.22 µM]	-96.7*
Cc1ccc(C2CC(c3ccc(NS(C)(=O)=O)cc3)=NN2C(=O)c2ccco2)cc1 (centres undefined)	25.3%	3.8%	-0.8%	?	-0.9%	3.0
O=C(COc1cccc(Br)c1)N/N=C1\CCCc2ccccc21	-0.9%	-4.5%	-4.1%	?	-5.3%	8.1
Cc1ccc(S(=O)(=O)c2c(N)n(CCC(C)C)c3nc4ccccc4nc23)cc1	?	-24.4%	?	?	16.4µM*	-6.7
Cc1ccc(S(=O)(=O)CNC(=S)c2cccc(C)c2)cc1	12.6µM*	?	-26.7%	18.4µM*	-2.9%	1.7
CC1=C2C(O)C(=O)OC3CC4C(C)(C)C(=O)C=C[C@]4(C)C(CC1)[C@@]23C (some centres undefined)	0.3%	-10.0%	/	/	/	/
CCn1c(CC(=O)Nc2ccc(F)cc2)nnc1SCC(=O)Nc1nncs1	?	-4.0%	-7.6%	0.2%	-19.0%	-2.2
C=CCSC1=N/C(=C\c2cccnc2)C(=O)N1c1ccc(OC)cc1	-0.9%	-5.1%	-69.8%	-7.7%	1.6%	-1.2
Nc1c(C(=O)c2ccccc2)sc2snc(SCC(=O)c3ccccc3)c12	11.2µM*	12.6µM*	16.4µM*	-8.8%	28.9%	14.4
OCCCc1nc2ccccc2n1CCc1ccccc1	-12.2%	-3.1%	22.5%	?	0.5%	-9.5
C/C(=N\Nc1ncc(Cl)cc1Cl)c1ccc(OC(F)F)cc1	11.2µM*	?	0.9%	?	-5.8%	7.2
SMILES	RORg inh	VP16 counter	MCF10A rereplic	Chronic BCR inh	SW480 rerep	Giardia kill
CCN(c1ccc(OC)cc1)S(=O)(=O)c1cc(-c2cc(C)no2)ccc1OC	11.0%	1.8%	-0.6%	0.0%	-37.4%	37.0
S=c1nc[nH]c2c1cnn2-c1ccccc1	3.55µM*	3.98µM*	0.5%	?	-7.0%	11.1
O=C(COc1ccccc1Cl)Nc1ccc(S(=O)(=O)Nc2ccccn2)cc1	10.1%	3.4%	1.8%	-2.2%	23.5%	32.9
Cc1[nH]c2ccc(-c3n[nH]c(=S)n3Cc3ccccc3)cc2c1C	10µM*	-13.8%	20.4%	-3.1%	18.8%	-1.2
Nc1nc(NCc2cccc(Cl)c2)c2[nH]cnc2n1	/	/	/	/	/	-10.9
CCOc1cccc(/C=N/NC(=S)Nc2cc(S(=O)(=O)N3CCOCC3)ccc2N2CCOCC2)c1O	?	10µM*	?	?	?	-15.5
O=C(O)CC1(CC(=O)NCc2ccc(Cl)cc2)CCCCC1	26.2%	-0.6%	20.6µM*	?	1.7%	-22.8
CCCCCCCc1n[nH]c(=S)n1Cc1ccccc1	1.26µM*	?	?	10.9%	-4.6%[9.22 µM]	-16.9
C/C(=N\OCC(=O)N/N=C/c1ccccc1)c1cccs1	22.2%	8.5%	?	?	20.3%	5.8
C=CCNc1nc(Nc2ccc([N+](=O)[O-])cc2)nc(N2CCCC2)n1	0.891µM*	-4.2%	2.8%	-17.2%	4.2%	7.0
NC(=O)[C@@H]1CCCN1Cc1nc(-c2ccc(C(F)(F)F)cc2)no1	?	-14.4%	-7.1%	-4.5%	-34.3%	0.5
CCC(C)Oc1ccccc1C1CC(=O)NC2=C1C(=O)CCC2 (centres undefined)	40.4%	-7.3%	?	4.2%	18.4µM*	19.0
N#CC(C#N)=C1C=CC=CN1/C(=C\c1ccccc1Cl)C(=O)c1ccccc1	6.31µM*	3.16µM*	6.51µM*	?	9.2µM*	14.3
O=C(COc1cccc(C(F)(F)F)c1)Nc1ccc(S(=O)(=O)N2CCCCC2)cc1	/	/	14.1%	?	-45.9%	-4.0
O=C(N/N=C/c1ccnc2ccccc12)c1ccccc1O	-41.1%	-12.0%	0.1%	?	23.6%	-8.0
CCOC(=O)c1[nH]c(C)c(C(=O)OC)c1C	17.4%	23.2%	11.5%	?	-4.4%	-19.2
CCC1C(=NO)C(CC)C(c2ccccc2)NC1c1ccccc1 (centres undefined)	?	?	?	17.5%	?	-29.7
COc1ccc(-n2c(=S)[nH]c3cc(C(=O)NCc4ccco4)ccc3c2=O)c(OC)c1	?	-10.1%	11.4%	39.9%	-6.4%	-16.6
